Among all 320,000 compounds or so, about 200 (0.062%) were called active. Roughly 6% stayed inconclusive and do not appear here. The call rests on the fitted dose curve; in most records, active means well fitted activation curve with a large enough effect; inconclusive means small, poorly fitted or top-dose-only effect; inactive means no such curve, though single readings can be large or run the other way. The list comes from a sample in which actives are over-represented; it also holds similar structures and randomly drawn compounds.
test: qHTS assay for re-activators of p53 using a Luc reporter; conditions: H1299 p53-A138V BP100-luciferase reporter, luminescence, 24 h; series mostly up to 92.2 µM; activity change, positive = activation: at the top concentration; further: nearly all actives have a fitted effect of over 45% in size; on activity change, positive = activation: % of control where 0% means no effect
Source text: The p53 tumor suppressor plays a key role in suppression of tumorigenesis and in human carcinogenesis. It is frequently found inactivated in human cancers, mainly by point mutation. These point mutations are found in a wide variety of human cancers and a majority of them affect the DNA binding domain of the protein. The point mutations either alter native p53 conformation or abolish DNA contact. Additionally, cancer cells with p53 mutations are more resistant to chemo-radiation therapies. In order to find activators to reactivate this important protein, a cell-based screen for p53-dependent luciferase-reporter expression was developed. A p53-null H1299 lung cancer cell line was stably co-transfected with a temperature sensitive p53 mutant, p53-A138V, and a p53-responsive BP100-luciferase reporter. This cell model has previously been characterized in a gene chip profiling experiment for p53 activation. By lowering the culture temperature from 37 deg C (mutant p53 conformation) to 32 deg C (w.t. p53 conformation), a 30-60 fold increase in activation of luciferase activity is observed. At assay temperate, 37 deg C, basal reporter expression is very low and after the addition of detection reagent, a luminescent read-out is carried out. NIH Chemical Genomics Center [NCGC] NIH Molecular Libraries Probe Production Centers Network [MLPCN] MLPCN Grant: DA031088-01A1 Assay Provider (PI): Yi Sung, University of Michigan at Ann Arbor
5ul of 1000 cells per well are dispensed in all wells except column 4, into white solid-bottom TC-treated Kalypsys plates. The cells are kept in Opti-MEM and supplemented with 10% FBS and dispensed using a Multidrop (Thermo). Then using the Kalypsys pin-tool, 23nl of compounds are pinned. The compounds are starting concentration at 10mM, with 1:5 dilution, 4 points, and the control compound nocodazole is pinned in column 1 at 25mM, 1:3 dilution, in duplicate, 25mM nocodazole is pinned in column 2. Please note, all concentrations are working concentrations. 5ul of 1pM purified luciferase enzyme is dispensed using the Kalypsys dispenser in column 4. Plates are incubated for 24 hrs at 37 deg C, 5% CO2, and 95% humidity. Then 4ul of the detection reagent Amplite (ABD Bioquest) is added using the Kalypsys dispenser. Plates are incubated for 10 min at ambient room temperature and are then read on the ViewLux (Perkin Elmer) using a clear filter for a luminescent read-out.
Potency means the concentration at half of the fitted maximal effect.

Compound | activity change, positive = activation | Potency
CCC(CO)Oc1cc(NCc2ccccc2)c2ncn(C3CCCC3)c2c1 (stereo not given) | -0.676% (inactive) | –
COc1cc(C)ccc1OCC(=O)OCC(=O)c1ccc[nH]1 | -12.1% (inactive) | –
COc1ccc2[nH]c3c(c2c1)CCN1C(=O)C(CC(=O)NCCc2ccccn2)C[C@H](C(=O)N2CCOCC2)[C@@]31C (stereo not given in full) | 6.48% (inactive) | –
O=C1N[C@@H](c2ccccc2)COC(=O)[C@H](Cc2ccc(F)cc2)C/C=C\C[C@@H]1CC(=O)N(CCO)Cc1ccccc1 | -3.96% (inactive) | –
Cc1ccsc1C(=O)NNC(=O)COc1ccc(Br)cc1 | 19.4% (inactive) | –
O=C(COC(=O)CSc1ccccc1)Nc1ccc(F)cc1F | -3.41% (inactive) | –
Cc1ccc(S(=O)(=O)Nc2ccc3c(c2)C(=O)N([C@H](C)CO)C[C@@H](C)[C@@H](CN(C)C(=O)Nc2cccc4ccccc24)O3)cc1 | -4.09% (inactive) | –
O=C(COC(=O)c1cc[n+]([O-])cc1)Nc1ccc(Cl)c(C(F)(F)F)c1 | -6.74% (inactive) | –
CCNC(=O)CSc1nc(-c2ccccc2)cs1 | 17.9% (inactive) | –
C=CC[C@@H](CC(=O)NCCO)C(=O)N[C@H](C)COC(=O)[C@@H](CC=C)CC(=O)OC(C)(C)C | 2.81% (inactive) | –
COc1ccccc1-c1nnc2n1N=C(c1ccc(OC(F)F)c(OCC3CC3)c1)CS2 | 4.56% (inactive) | –
COc1cccc(-c2sc3ccc(OC)cc3c2-c2ccc(OCCN3CCCCC3)cc2)c1 | 0.454% (inactive) | –
COCCN(CCOC)S(=O)(=O)NC[C@H]1O[C@@H](n2cnc3c(N)ncnc32)[C@H](O)[C@@H]1O | -0.886% (inactive) | –
O=C(COC(=O)c1cccc(Cl)c1)NC(=O)NCc1ccccc1 | 6.37% (inactive) | –
CCOC(=O)C1=C(C)N(C[C@@H]2CC[C@@H](Cc3ccc(-c4ccccc4)cc3)O2)C(=O)NC1c1ccc([N+](=O)[O-])cc1 (stereo not given in full) | -4.21% (inactive) | –
Cc1cc(C(=O)N/N=C\C(Br)=C\c2ccccc2)c(C)o1 | – | 31.6 µM (active)
CC(C)(C)OC(=O)C[C@H]1C/C=C\C[C@@H](CC(=O)N[C@H](CO)Cc2ccccc2)C(=O)NC[C@@H](c2ccccc2)OC1=O | 2.82% (inactive) | –
CCCc1cc(=O)[nH]c(SCC(=O)Nc2ccc(C(=O)Nc3ccccc3OC)cc2)n1 | -10.1% (inactive) | –
CCCCNc1c(-c2ccc(OC)c(Sc3ccc(OC)cc3)c2)nc2ccc(Cl)cn12 | 5.53% (inactive) | –
CC[C@@H](C)[C@@H]1CN([C@@H](C)CN2CCC[C@H]2CN2C(N)=NC[C@H]2C(C)C)C(=N)N1CCc1ccc(Cl)c(Cl)c1 | 1.67% (inactive) | –
Cc1ccc(S(=O)(=O)N2CCN(C(=O)COC(=O)CNC(=O)c3ccc(C(C)(C)C)cc3)CC2)c(C)c1 | 9.42% (inactive) | –
COC(=O)c1ccc(/C=C/c2c(-c3ccc(OC)cc3)sc3ccccc23)cc1 | 1.3% (inactive) | –
CN(C(=O)c1cccc(NC(=O)C2CCN(C(=O)OC(C)(C)C)CC2)c1)C1CCC1 | -1.82% (inactive) | –
COc1ccc2[nH]c3c(c2c1)CCN1C(=O)C(CC(=O)NCCCN(C)C)C[C@H](C(=O)N2CCOCC2)[C@@]31CCC1CCCC1 (stereo not given in full) | -5.21% (inactive) | –
Cc1noc(C)c1NC(=O)Nc1ccc2c(c1)C(=O)N([C@H](C)CO)C[C@H](C)[C@@H](CN(C)C(=O)Nc1ccc(C(F)(F)F)cc1)O2 | 5.39% (inactive) | –
O=S(=O)(c1cccs1)N1CCN(CCOc2ccccc2)CC1 | -4.44% (inactive) | –
Cc1ccc(S(=O)(=O)N2CCN(C(=O)CN3C(=O)NC(C)(c4ccc(Cl)cc4)C3=O)CC2)c(C)c1 (stereo not given) | 11.7% (inactive) | –

Compound | activity change, positive = activation | Potency
C[C@H](CO)N1C[C@H](C)[C@@H](CN(C)Cc2ccc(-c3ccccc3)cc2)Oc2ccc(NC(=O)Cn3cnnn3)cc2C1=O | 0.106% (inactive) | –
O=C(CC1SC(N2CCOCC2)=NC1=O)Nc1ccccc1F (stereo not given) | -4.02% (inactive) | –
C[C@H](CO)N1C[C@H](C)[C@H](CN(C)C(=O)Nc2ccc(C(F)(F)F)cc2)Oc2c(NC(=O)c3ccncc3)cccc2C1=O | -2.92% (inactive) | –
CC(C)NC(=O)Nc1cccc2c1O[C@@H](CN(C)S(=O)(=O)c1ccc(F)cc1)[C@@H](C)CN([C@H](C)CO)C2=O | -2.1% (inactive) | –
COc1cc(C(=O)NC2CCN(C)CC2)ccc1Nc1ncc2c(n1)N(C1CCC(O)CC1)CCC(=O)N2C (stereo not given) | -2.64% (inactive) | –
C=CC1=C(C(=O)O)N2C(=O)[C@@H](NC(=O)/C(=N\OCC(=O)O)c3csc(N)n3)[C@H]2SC1 | -3.99% (inactive) | –
CNC[C@@H]1Oc2c(NS(C)(=O)=O)cccc2C(=O)N([C@@H](C)CO)C[C@H]1C | 4.35% (inactive) | –
COc1ccc(CNC(=O)C[C@H]2C[C@H](C(=O)N3CCOCC3)[C@@]3(CCC4CCCC4)c4[nH]c5ccc(Cl)cc5c4CCN3C2=O)cc1OC | 5.3% (inactive) | –
O=C(CCc1nc2ccccc2c(=O)[nH]1)OCC(=O)c1cccc(Cl)c1 | -1.1% (inactive) | –
CC(C)n1cnc2c(NCc3ccccc3)cc(OCC3CCN(C)CC3)cc21 | -11.8% (inactive) | –
CCOC(=O)[C@H]1[C@H]2COc3ccccc3[C@@H]2N2C(=O)CN(Cc3ccccc3)C(=O)[C@@]12C | -0.503% (inactive) | –
O=C(CSc1nc2ccccc2c(=O)n1-c1ccccc1F)N1CCOCC1 | -7.54% (inactive) | –
Nc1ncnc2c1ncn2[C@@H]1O[C@H](CNS(=O)(=O)c2ccc(-c3ccno3)s2)[C@@H](O)[C@H]1O | -6.9% (inactive) | –
N#CCCN(C(=O)COC(=O)c1ccc2c(c1)OCCO2)c1ccccc1 | -10.6% (inactive) | –
COC(=O)[C@]1(Cc2ccccc2)N[C@H](CN(C)S(=O)(=O)c2ccc(OC(F)(F)F)cc2)[C@@H]2C(=O)N(C)C(=O)[C@@H]21 | 21.7% (inactive) | –
CC[C@]1(C(=O)OC)[C@H]2C(=O)N(Cc3ccccc3)C(=O)[C@H]2[C@H]2CN=C(SCc3ccccc3)N21 | 33.6% (inactive) | –
C/C(=N\Nc1ncc(Cl)cc1Cl)c1cccs1 | -0.226% (inactive) | –
O=C(NC(=S)Nc1ccc(Br)cc1F)C1CCCCC1 | 14.8% (inactive) | –
Oc1ccccc1-c1cc(-c2ccc(Cl)cc2)n[nH]1 | – | 2.82 µM (active)
COc1ccc(CCNC(=O)COC(=O)c2ncc(Cl)c(Cl)c2Cl)cc1OC | -3.05% (inactive) | –
CC(C)(C)OC(=O)C[C@@H]1C/C=C\C[C@@H](CC(=O)N[C@@H](CO)Cc2ccccc2)C(=O)N2CCC[C@H]2COC1=O | -0.764% (inactive) | –
C=CCC[C@@H](Cc1ccc(F)cc1)C(=O)O[C@H](CNC(=O)[C@H](CC=C)CC(=O)N(CCO)Cc1ccccc1)c1ccccc1 | 2.56% (inactive) | –
CN(Cc1ccc(CNC[C@H]2O[C@@H](n3cnc4c(N)ncnc43)[C@H](O)[C@@H]2O)o1)S(C)(=O)=O | 15.9% (inactive) | –
O=C(CSc1ncn[nH]1)Nc1ccc(Br)cc1Br | 2.67% (inactive) | –
Cc1cccc(-c2noc(-c3ccc(F)cc3)n2)c1 | – | 31.6 µM (active)
CC[C@]1(C(=O)OC)[C@H]2C(=O)N(Cc3ccccc3)C(=O)[C@H]2[C@H]2CN=C(SCc3ccc(Cl)cc3)N21 | -2.77% (inactive) | –
Nc1ncnc2c1ncn2[C@@H]1O[C@H](CNCc2cccn2-c2nccs2)[C@@H](O)[C@H]1O | 3.16% (inactive) | –

Compound | activity change, positive = activation | Potency
O=C(NCCC(=O)N1O[C@@H]2C=C[C@H]1C2)OCC1c2ccccc2-c2ccccc21 | -4.81% (inactive) | –
Cc1c(Cl)cnc(NC(=O)COC(=O)C2CCCC2)c1Cl | -1.21% (inactive) | –
CC(C)(C)OC(=O)C[C@@H]1C/C=C\C[C@H](CC(=O)N[C@@H](CO)Cc2ccccc2)C(=O)N[C@H](Cc2ccccc2)COC1=O | 2.06% (inactive) | –
Brc1ccc(-c2noc(-c3ccccc3)n2)o1 | 24.1% (inactive) | –
CCN1C[C@@H]2[C@@H]3C(=O)N(Cc4ccccc4)C(=O)[C@@H]3[C@](Cc3ccccc3)(C(=O)OC)N2C1=NC1CCCCC1 | -5.11% (inactive) | –
CN=C(Nc1cccc(S(=O)(=O)N2CCOCC2)c1)c1ccccc1 | -9.42% (inactive) | –
Cn1c(N)c(C(=O)COC(=O)c2cccc(S(=O)(=O)N3CCOCC3)c2)c(=O)n(C)c1=O | 3.86% (inactive) | –
O=C(CSc1ncn[nH]1)Nc1nc(-c2cccc([N+](=O)[O-])c2)cs1 | 12.9% (inactive) | –
CSCCC1NC(=O)N(CC(=O)Nc2cccc(S(=O)(=O)N3CCCCCC3)c2)C1=O (stereo not given) | -6.05% (inactive) | –
COc1ccc(OC)c(NC(=O)COC(=O)Cc2ccsc2)c1 | 4.86% (inactive) | –
Cc1cccc(-c2noc(CCC(=O)NC3CCCC3)n2)c1 | 3.23% (inactive) | –
CN(C(=O)c1cccc(NC(=O)Cc2cccc([N+](=O)[O-])c2)c1)C1CCCCC1 | -1.26% (inactive) | –
CCN(CC)c1ccc(C(=O)N/N=C(\C)c2cccc(OC)c2)cc1 | 6.61% (inactive) | –
CCOC(=O)C1=CN(Cc2ccc(Br)cc2)S(=O)(=O)NC1C (stereo not given) | 7.34% (inactive) | –
COc1ccc(CCOC2OC(CO)C(OC(=O)/C=C/c3ccc(O)c(OC)c3)C(O[C@H]3O[C@@H](C)[C@H](O)[C@@H](O)[C@H]3O)C2O)cc1O (stereo not given in full) | -0.634% (inactive) | –
Cc1ccc(C(=O)NCC(=O)NC2CC2)cc1 | 4.8% (inactive) | –
Cc1nn(-c2ccccc2)c(Cl)c1/C=C/C(=O)c1ccc(O)cc1 | – | 22.4 µM (active)
Cc1c(NC(=O)C(C)OC(=O)c2ccccc2O)c(=O)n(-c2ccccc2)n1C (stereo not given) | 0.846% (inactive) | –
CC(C)N(C(=O)[C@H]1C[C@H](CC(=O)NC(C)(C)C)C(=O)N2CCc3c([nH]c4ccc(Cl)cc34)[C@]12C)C(C)C | -11.8% (inactive) | –
CC[C@@]1(C(=O)OC)N[C@H](CN(C)C(C)=O)[C@@H]2C(=O)N(C)C(=O)[C@@H]21 | 4.26% (inactive) | –
COc1cc(C2CC(=O)Oc3cc(OC)c(OC)c(OC)c32)cc(OC)c1OC (stereo not given) | -8.59% (inactive) | –
CCCc1nc2ccccc2c(C(=O)OCC(=O)c2ccc3c(c2)NC(=O)CO3)c1CC | 3.69% (inactive) | –
CCN(C[C@H]1N[C@@](CC)(C(=O)OC)[C@H]2C(=O)N(Cc3ccccc3)C(=O)[C@@H]12)S(=O)(=O)c1ccccc1 | -3.58% (inactive) | –
COc1ccc2nc3n(c(=O)c2c1)-c1ccc(Cl)cc1C(=O)NC3Cc1ccccc1 (stereo not given) | -4.22% (inactive) | –
CCCN=C1N(C)C[C@@H]2[C@@H]3C(=O)N(Cc4ccccc4)C(=O)[C@@H]3[C@](C)(C(=O)OC)N12 | 11.5% (inactive) | –
CCN(CC)C(=O)[C@H]1C[C@H](CC(=O)NCC23CC4CC(CC(C4)C2)C3)C(=O)N2CCc3c([nH]c4cc(CCC(=O)N(C)C)ccc34)[C@]12C | -3.09% (inactive) | –

Source: PubChem BioAssay AID504706 (National Center for Advancing Translational Sciences (NCATS), 2011)
